# The panel holds about 83,000 compounds, 20% with a hit somewhere; the sample as a whole holds those more often.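 Compound tested at a single concentration for 48 hours in 96-well plates; a percent growth value below 10 was scored as active.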 The source made the active and inactive calls.
# Test system: HL-60(TB) leukemia
# Test: NCI-60 one-dose screen, 48 h (100 = growth as untreated, 0 = no growth, -100 = all killed)
# Conditions: 10 µM unless noted
row,SMILES,growth
1,Cn1cc(-c2cc(N)n3nc(-c4cn(C)c5ccccc45)cc3n2)c2ccccc21,11.6% (inactive)
2,COC(=O)c1ccc(NC2=C(Cl)C(=O)C(C)=C(C)C2=O)cc1,41.3% (inactive)
3,CC1=C(C)C(=O)C(Nc2ccc(C)c(C)c2)=C(Br)C1=O,-37.7% (active)
4,CCc1ccc(SC2c3ccc(N(CC)CC)cc3Oc3nc(N)c(C#N)c(N)c32)cc1 (stereo unspecified),-12.5% (active)
5,COc1cc2cc(Oc3ccc(NC(=O)c4cccc(C(F)(F)F)c4)cc3)c(C)nc2cc1OCCN1CCCCC1,-51.6% (active)
6,CCCCCCCn1cc2c(N[C@H](C)c3ccccc3)ncnc2n1,117% (inactive)

# Source: PubChem BioAssay (NCI)
